High-throughput results: PubChem, National Center for Advancing Translational Sciences (NCATS)
ATXN2 expr inh – inhibitors of ATXN2 expression. HEK-293 ATXN2-luciferase reporter, luminescence, 24 h. Potency, µM (top dose mostly 57 µM), for inactives: at the top dose activity change, negative = inhibition, hits mostly inhibitors. 0.72% of 360,000 active. AID 1745845; also: potency is read from the fitted curve at half-maximal effect; % is scaled to controls: 0 for no effect and ±100 for the full control effect; nearly all actives have a fitted effect of over 55% in size
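ATXN2-luciferase reporter cells (luciferase flanked by upstream and downstream ATXN2 gene portions) were treated 24 h at 37 °C with compounds at up to 57 uM. SteadyGlo luminescence gave expression; GF-AFC fluorescence gave viability.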
DRD3 antagonist – blocks the human D3 dopamine receptor | P35462 | D3R cells, DiscoveRx beta-arrestin luminescence, antagonist mode; stronger effect = lower value | max response, negative = inhibition, % | 2.5% of 360,000 active; in the data active = max response below about -50%; inconclusive = no clear call, values can overlap the other calls; also: % is scaled to controls: 0 for no effect and ±100 for the full control effect
Target sequence (P35462 whole entry, looked up): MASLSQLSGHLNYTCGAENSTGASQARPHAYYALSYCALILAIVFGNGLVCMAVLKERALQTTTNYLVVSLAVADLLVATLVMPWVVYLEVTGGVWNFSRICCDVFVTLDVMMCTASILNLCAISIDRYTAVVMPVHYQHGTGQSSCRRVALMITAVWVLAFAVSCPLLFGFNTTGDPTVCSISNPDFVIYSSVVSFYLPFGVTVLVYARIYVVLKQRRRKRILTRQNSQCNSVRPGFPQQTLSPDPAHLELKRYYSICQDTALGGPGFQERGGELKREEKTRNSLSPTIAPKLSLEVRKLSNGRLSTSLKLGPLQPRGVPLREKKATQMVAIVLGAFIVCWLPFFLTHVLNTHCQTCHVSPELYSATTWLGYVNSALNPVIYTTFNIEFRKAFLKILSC
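Cells plated overnight at 1500 cells/well, then exposed to library compounds with dopamine controls for 90 minutes at 37 degrees C. DiscoveRx reagent added for 30–60 minutes at room temperature; luminescence read, quantitative HTS format.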
DRD3 agonist – activates the human D3 dopamine receptor; P35462; D3R DiscoveRx beta-arrestin cells, luminescence, 90 min; 0.58% of 410,000 active; max activation, %; in the data active = max activation above about 30%; also: 0% is about no effect
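Agonist-mode cell screen: cells plated at 1500/well and incubated overnight at 37 °C, then exposed to library compounds for 90 min at 37 °C. Detection reagent was added for 30–60 min at room temperature, and luminescence was read.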
HepG2 tox – counter-screen for TGF-b inhibitors: cytotoxicity in HepG2 cells; HepG2 CAGA-GFP viability, ATP luminescence, 18 h; Potency, µM (top dose mostly 46.1 µM), without a hit: top-dose activity change, negative = cytotoxicity, hits mostly cytotoxic; 0.76% of 410,000 active; also: potency is read from the fitted curve at half-maximal effect
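HepG2 CAGA-GFP cells (1000/well, DMEM with 1% FBS) received compound, then TGF-beta at 500 pg/mL final, and were incubated 18 hours at 37 degrees C. Viability was read by CellTiter-Glo luminescence. Media-only wells were set as complete cell-killing and DMSO as no toxicity.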
TGFb SMAD3 inh – inhibitors of TGF-b signaling | AID 588855 | 1.2% of 410,000 active | Potency, µM (doses to about 46.1 µM), for inactives: top-dose activity, negative = inhibition, usual class: inhibitors | HepG2 CAGA-GFP TGF-b/SMAD3 reporter, GFP fluorescence, 18 h; TGF-beta stimulated, 500 pg/mL final; also: potency is read from the fitted curve at half-maximal effect; % is scaled to controls: 0 for no effect and ±100 for the full control effect; nearly all actives have a fitted effect of over 65% in size
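HEPG2 CAGA-GFP cells (1000/well, DMEM with 1% FBS) were pre-incubated 2 h at 37 degrees C, given compound by pin tool, then stimulated with TGF-beta at 500 pg/mL final for 18 h before per-cell GFP fluorescence imaging.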
S2 tox – cell viability loss in ATXN counter-screen. S2 cells (HEK-293 line with an ATXN2-luciferase reporter) viability, CellTiter-Fluor protease fluorescence, 24 h. Potency, µM (series often up to 56.7 µM), actives largely listed as cytotoxic. 0.49% of 400,000 active. AID 651635; also: potency is read from the fitted curve at half-maximal effect; nearly all actives have a fitted effect of over 40% in size
* = called active by the depositor. Only some compounds are listed: those with a hit (about 4.7% of all), similar ones and a draw of the others. Unless noted, calls follow the shape of the dose curve; as a rule, active = well fitted curve in the direction sought with a large enough effect; inconclusive = small, poorly fitted or top-dose-only effect, or another doubt; inactive = no such curve, though single readings can be large; an effect the other way counts as inactive or inconclusive.

`COc1ccc(CCCc2nnc(SCC(=O)Nc3cccc(C)c3)o2)cc1C` gave ATXN2 expr inh -1%, DRD3 agonist -7, HepG2 tox -5%, TGFb SMAD3 inh inconclusive and S2 tox inactive.
Screening COC(=O)c1cc2ccsc2n1CC(=O)NCC1CCCO1 (stereo unspecified) returned ATXN2 expr inh 0%, DRD3 antagonist -3, DRD3 agonist -1, HepG2 tox -10%, TGFb SMAD3 inh -20% and S2 tox inactive.
`COc1ccccc1NS(=O)(=O)c1cc([N+](=O)[O-])ccc1N/N=C/c1sc(N2CCOCC2)nc1-c1ccccc1` gave ATXN2 expr inh -8%, DRD3 antagonist -84*, DRD3 agonist -16, HepG2 tox 11%, TGFb SMAD3 inh 53% and S2 tox inactive.
COc1ccc(NS(=O)(=O)c2cc(NC(=O)c3ccco3)ccc2N2CCCC2)cc1 was read as ATXN2 expr inh 13%, DRD3 antagonist -56*, DRD3 agonist -6, HepG2 tox 9%, TGFb SMAD3 inh 3% and S2 tox inactive.
`CCn1c(C)nc2cc(C(=O)N/N=C/c3cccc(OC)c3O)ccc21` gave ATXN2 expr inh 14µM*, DRD3 antagonist 16, DRD3 agonist 12, HepG2 tox -5%, TGFb SMAD3 inh 0% and S2 tox inactive.
COc1ccc(CN2CCN(c3ncccn3)CC2)c(C)c1C was read as DRD3 antagonist -20, DRD3 agonist 71*, HepG2 tox -33%, TGFb SMAD3 inh -21% and S2 tox inactive.
`Cn1c(CCCCCN)nc2ccccc21` gave ATXN2 expr inh -9%, DRD3 antagonist -64*, DRD3 agonist 0, HepG2 tox -49%, TGFb SMAD3 inh 8% and S2 tox inactive.
`Cc1ccc(S(=O)(=O)/N=C2\C=C(Nc3cccc(C(=O)O)c3)C(=O)c3ccccc32)c(C)c1` gave ATXN2 expr inh 32µM*, DRD3 antagonist -71*, DRD3 agonist -27, HepG2 tox 16µM* and TGFb SMAD3 inh 13µM*.
Screening O=C(N[C@@H](Cc1ccc(O)cc1)C(=O)O)c1ccc(C(F)(F)F)cc1 returned ATXN2 expr inh 10%, DRD3 antagonist 0, DRD3 agonist 44*, HepG2 tox 10%, TGFb SMAD3 inh 11% and S2 tox inactive.
`Cc1cccc(N(CC(O)Cn2c3ccccc3c3ccccc32)S(=O)(=O)c2ccc(F)cc2)c1` (stereo unspecified) gave ATXN2 expr inh inconclusive, DRD3 agonist 5, HepG2 tox -99% and TGFb SMAD3 inh inconclusive.
`C[C@H](CO)N1C[C@H](C)[C@@H](CN(C)C(=O)Nc2ccc(C(F)(F)F)cc2)Oc2ccc(NS(=O)(=O)c3cccs3)cc2C1=O` gave ATXN2 expr inh -18%, DRD3 antagonist 12, DRD3 agonist 30*, HepG2 tox -6%, TGFb SMAD3 inh -16% and S2 tox inconclusive.
`CC(=O)NC(c1cccc([N+](=O)[O-])c1)c1c(OC(C)=O)ccc2ccccc12` (stereo unspecified) gave ATXN2 expr inh -9%, DRD3 antagonist -68*, DRD3 agonist -7, HepG2 tox -9%, TGFb SMAD3 inh -26% and S2 tox inactive.
Screening Cc1nn(C(CC(=O)O)C(=O)O)c(C)c1Br (stereo unspecified) returned ATXN2 expr inh 0%, DRD3 antagonist -22, DRD3 agonist 42*, HepG2 tox 1%, TGFb SMAD3 inh 33% and S2 tox inactive.
Screening COC(=O)c1ccc(NC(=O)CC2C(=O)N(c3ccccc3)C(=O)N2C2CCCC2)cc1 (stereo unspecified) returned DRD3 agonist 13, HepG2 tox -22% and TGFb SMAD3 inh -2%.
For Cc1ccc(CNC(=O)c2c(Nc3ccccc3C)sc(C(=O)c3ccc(F)cc3)c2N)cc1 the results were ATXN2 expr inh inconclusive, DRD3 agonist 0, HepG2 tox 16µM*, TGFb SMAD3 inh 18µM* and S2 tox inconclusive.
`CC(C)NC(=O)Nc1ccc2c(c1)C(=O)N([C@H](C)CO)C[C@H](C)[C@@H](CN(C)Cc1ccc3c(c1)OCO3)OCCCC[C@@H](C)O2` gave ATXN2 expr inh 10%, DRD3 antagonist -13, DRD3 agonist 10, HepG2 tox 18%, TGFb SMAD3 inh -4% and S2 tox inactive.
For Cc1cc(C)c2nc(C)cc(Nc3ccc(C(=O)N(C)C)cc3)c2c1 the results were DRD3 antagonist 1, DRD3 agonist 1, HepG2 tox 35%, TGFb SMAD3 inh 22% and S2 tox inactive.
Screening CCCCCCCCCS(=O)(=O)N/N=C/c1cccc([N+](=O)[O-])c1 returned ATXN2 expr inh -5%, DRD3 antagonist inconclusive, DRD3 agonist -2, HepG2 tox -84%, TGFb SMAD3 inh inconclusive and S2 tox inactive.
Screening COc1ccc(C(=O)O)cc1S(=O)(=O)N1CCN(c2ccccn2)CC1 returned ATXN2 expr inh 5%, DRD3 antagonist 3, DRD3 agonist -1, HepG2 tox 0%, TGFb SMAD3 inh -7% and S2 tox inactive.
`O=C(O)[C@H]1C[C@@H](CP(=O)(O)O)CCN1` gave HepG2 tox -17% and TGFb SMAD3 inh -1%.
Screening CCN1CCN(C(CCc2ccccc2)C(=O)NC2CCCCC2)CC1 (stereo unspecified) returned ATXN2 expr inh 5%, DRD3 antagonist -73*, DRD3 agonist -14, HepG2 tox -17%, TGFb SMAD3 inh 0% and S2 tox inactive.
C[C@@H]1CN([C@@H](C)CO)S(=O)(=O)c2ccc(/C=C/c3ccccc3)cc2O[C@@H]1CN(C)Cc1ccc(C(=O)O)cc1 was read as ATXN2 expr inh inconclusive, DRD3 antagonist 9, DRD3 agonist 38*, HepG2 tox 16%, TGFb SMAD3 inh -3% and S2 tox inconclusive.
`CN1N=C(C(N)=O)CCC1=O` gave ATXN2 expr inh 8% and S2 tox inactive.
CC(C)c1cccc(C(C)C)c1OCCCCN1CCCC1 was read as ATXN2 expr inh -13%, DRD3 antagonist -58*, DRD3 agonist -14, HepG2 tox -13%, TGFb SMAD3 inh -19% and S2 tox inactive.
Screening CC(C)(CNC(=S)NCCc1ccccc1)CNC(=S)NCCc1ccccc1 returned ATXN2 expr inh inconclusive, DRD3 antagonist -23, DRD3 agonist 0, HepG2 tox -39%, TGFb SMAD3 inh 16µM* and S2 tox inconclusive.
For CCN(CC)S(=O)(=O)c1ccc(-c2nnc(SCC(=O)N3CCOCC3)o2)cc1 the results were ATXN2 expr inh 5%, DRD3 antagonist -63*, DRD3 agonist -7, HepG2 tox -5%, TGFb SMAD3 inh -1% and S2 tox inactive.
Screening Cc1ccccc1NC(=O)c1ccc(CN2CCC(Cc3ccccc3)CC2)cc1 returned ATXN2 expr inh -31%, DRD3 antagonist -64*, DRD3 agonist -19, HepG2 tox -41%, TGFb SMAD3 inh -20% and S2 tox inactive.
C=C1C(=O)O[C@H]2[C@H]1CC/C(C)=C\CC[C@@]1(C)O[C@@H]21 was read as DRD3 agonist -10 and S2 tox inconclusive.
